Results published in PubChem BioAssay AID1946 (Johns Hopkins Ion Channel Center, 2009).
The whole screen tested about 2,400 compounds, of which about 180 (7.5%) were called active. What follows is part of a selection rich in actives, with near analogues and random picks from the rest. Unmarked numbers belong to inactive results.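 How the source made its calls: active means readout below zero, meaning a drop past 3 SD under the dofetilide-free negative control mean; inactive means the rest.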

target: Potassium voltage-gated channel subfamily KQT member 2 (Rattus norvegicus) (UniProt O88943); experiment: rat KCNQ2 channel inhibition by compounds alone, confirmation, counter-screen for hERG block protector project, cell-based, CHO, FluxOR thallium flux (AID 1946); details: CHO-KCNQ2 cells, FluxOR thallium flux fluorescence; at 10 µM; stronger effect = lower value; zero marks the 3-SD hit cutoff
Sequence (O88943 whole entry, looked up): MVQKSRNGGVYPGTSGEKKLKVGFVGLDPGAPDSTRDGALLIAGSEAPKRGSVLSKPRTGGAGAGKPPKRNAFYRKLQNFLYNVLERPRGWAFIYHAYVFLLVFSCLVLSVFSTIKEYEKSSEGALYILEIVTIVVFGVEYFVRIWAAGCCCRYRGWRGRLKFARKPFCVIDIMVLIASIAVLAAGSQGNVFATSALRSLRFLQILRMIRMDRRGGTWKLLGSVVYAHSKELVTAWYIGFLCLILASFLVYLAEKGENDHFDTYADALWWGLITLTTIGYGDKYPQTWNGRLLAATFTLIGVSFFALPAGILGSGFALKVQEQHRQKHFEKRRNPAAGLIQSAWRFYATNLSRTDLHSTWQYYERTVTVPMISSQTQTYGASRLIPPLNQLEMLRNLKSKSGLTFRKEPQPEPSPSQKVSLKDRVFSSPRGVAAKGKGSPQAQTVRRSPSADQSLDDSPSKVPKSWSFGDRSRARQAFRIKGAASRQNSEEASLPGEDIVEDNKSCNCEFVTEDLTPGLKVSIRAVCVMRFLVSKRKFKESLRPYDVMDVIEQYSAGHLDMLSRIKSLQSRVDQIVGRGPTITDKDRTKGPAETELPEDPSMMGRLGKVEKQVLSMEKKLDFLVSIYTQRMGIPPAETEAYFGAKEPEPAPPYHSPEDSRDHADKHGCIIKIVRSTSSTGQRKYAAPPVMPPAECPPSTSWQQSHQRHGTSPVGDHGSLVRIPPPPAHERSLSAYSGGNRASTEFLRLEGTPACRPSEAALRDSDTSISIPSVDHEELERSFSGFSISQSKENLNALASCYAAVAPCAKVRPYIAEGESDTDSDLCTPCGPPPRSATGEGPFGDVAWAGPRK

Structure (SMILES) | activity change vs negative control
COc1ccc(C(=O)CC(=O)C(=O)Nc2ccccc2)cc1 | 32.5%
S=C(NCCc1ccccc1)NCCN1CCOCC1 | 11.5%
Cc1ccc(C(=O)NC(=S)N(C)Cc2ccccc2)cc1 | 28.6%
CCOC(=O)Cc1csc(NC(=S)NC(=O)C(C)(C)C)n1 | 28.2%
O=C(C1CC1)N1N=C(c2ccccc2)CC1(O)C(F)(F)C(F)(F)F (stereo not drawn) | 7.3%
O=C(CCc1ccccc1)Nc1nccs1 | 4.5%
S=c1[nH]cc(Cc2ccccc2)s1 | 25.1%
O=C(CN1C(=O)S/C(=C\c2cccs2)C1=O)Nc1ccc(O)c(C(=O)O)c1 | 7.9%
O=C(O)Cn1cc(CN2CCOCC2)c2ccccc21 | 2.7%
OC(CCN1CCOCC1)c1ccccc1 (stereo not drawn) | -2.1% (active)
Cc1ccc(-c2n[nH]c(=S)nc2-c2ccc(C)cc2)cc1 | 15.9%
CC(C)C(=O)Nc1cccc(C(=O)Nc2ccccc2C(=O)O)c1 | 13.7%
CCOc1ccc(N(CC)C(=O)COc2cc(=O)n(C)c3ccccc23)cc1 | -3.3% (active)
O=C(NCc1cccnc1)c1ccc(NS(=O)(=O)c2ccc(F)cc2)cc1 | 17%
O=C(O)c1ccc(S(=O)(=O)/N=C2\C=C(Nc3ccccc3F)C(=O)c3ccccc32)cc1 | 31.7%
O=S(=O)(NC(=S)NC1CCCCC1)c1ccc(Cl)cc1 | 34.4%
Cc1ccc2cc(CCNC(=O)C(=O)c3c(C)[nH]c4ccccc34)c(=O)[nH]c2c1 | 0.8%
COc1ccc(-c2csc(NC(=S)NC(=O)c3ccco3)n2)cc1 | 21.1%
Cn1nc(C(F)(F)F)c(-c2ccc(Br)cc2)c1NC(=O)c1cccnc1 | -6.8% (active)
S=C(N/N=C/c1ccccc1Cl)Nc1cccc(Cl)c1Cl | 30.4%
Cc1onc(-c2ccccc2)c1C(=O)NC(=S)Nc1sc2c(c1C#N)CCCC2 | 10.5%
CCC1(C)Cc2c(sc3nc(SC)[nH]c(=S)c23)CO1 (stereo not drawn) | 131%
CC1CCCN(C(=O)COC(=O)c2cc(-c3cccs3)nn2-c2ccccc2)C1 (stereo not drawn) | -2.5% (active)
O=C(NC(=S)Nc1ccc(C(F)(F)F)cc1)c1csnn1 | 110%
O=S(=O)(Nc1ccc(O)c2ccccc12)c1ccc(F)cc1 | 1.7%
CCOC(=O)c1ccc(NC(=O)Cn2nnc(-c3ccccc3)n2)cc1 | -3.4% (active)

Structure (SMILES) | activity change vs negative control
S=C(Nc1ccc(Cl)cc1)c1nc2ccccc2s1 | 22%
CCOC(=O)c1sc2nc(C)[nH]c(=S)c2c1C | 32.7%
CCN(CC)c1ccc(NC(=S)NC(=O)c2ccco2)cc1 | 67.2%
CCOc1ccc(/C=C2/SC(=O)NC2=S)cc1 | 111%
O=C(COc1ccccc1Cl)NC(=S)Nc1ccccc1N1CCCC1 | 6.2%
O=C(NC(=S)Nc1ccccc1N1CCCC1)c1cccs1 | 14.1%
O=C(Nc1cccc2[nH]ncc12)c1ccc(F)cc1 | -2.9% (active)
N#Cc1ccc(-c2nc3ccc(Br)cc3c(=O)n2O)cc1 | 40.3%
O=S(=O)(c1ccc(F)cc1)N1CCN(c2ccc(F)cc2)CC1 | 0.8%
O=C(COC(=O)C1CCC(=O)N1)Nc1cc(Cl)ccc1Cl (stereo not drawn) | 4.6%
CCc1ccc(S(=O)(=O)NC(=S)NC2CCCCC2)cc1 | 83.7%
CCN(CC)C(=S)NC(=O)c1ccc(OC)c(Br)c1 | 16.8%
CN(C)c1oc(-c2ccccc2[N+](=O)[O-])nc1C#N | 16.4%
Cc1[nH]n(-c2cccc3ccccc23)c(=O)c1/C=N/c1sc2c(c1C#N)CCC2 | 23.1%
CCc1nnc(NC(=O)COc2ccc([N+](=O)[O-])cc2)s1 | 15.3%
COc1ccc(-n2nc(C(=O)NCC(=O)NCc3ccc(F)cc3)c3ccccc3c2=O)cc1OC | 12.7%
O=C(CCCOc1ccc(Cl)cc1Cl)Nc1ccccc1C(=O)O | -11.5% (active)
O=C(Nc1cccn(Cc2c(Cl)cccc2Cl)c1=O)c1ccccc1Cl | -1.1% (active)
O=C(C1CCN(S(=O)(=O)c2cc(Cl)ccc2Cl)CC1)N1CCOCC1 | 1.9%
O=C(COc1ccccc1)Nc1ccc(F)cc1 | 0.6%
COCC(=O)Nc1cc(C)cn(Cc2c(F)cccc2Cl)c1=O | -0.6% (active)
COC(=O)c1ccc(/C=C/c2ccc3cccc(OC)c3n2)cc1 | -0.2% (active)
O=C(Nc1cccnc1)c1ccc(COc2ccccc2Br)o1 | 7.9%
COc1cccc(C(=O)NNC(=O)C(=O)Nc2ccc(C)cc2)c1 | 99.7%
CCOC(=O)C1=NN(C(=O)c2ccc(C)cc2)C(O)(c2ccc(Cl)cc2)C1 (stereo not drawn) | 110%
O=C(Nc1nnc(-c2ccccc2)o1)c1ccc(Cl)cc1 | 13.6%

Structure (SMILES) | activity change vs negative control
CC(C)Cn1c(=S)[nH]c2cc(Cl)ccc21 | 21%
c1ccc(-c2ccnc3nc(N4CCN(c5ccccc5)CC4)nn23)cc1 | -4.9% (active)
Cc1ccc(-c2nc3ccc(Cl)cc3c(=O)n2O)cc1 | 118%
Cc1nn(C)c(C(=O)NC(=S)Nc2ccccc2Br)c1Cl | 41.3%
O=C1NC(=O)/C(=C/c2cc3c(cc2Br)OCO3)S1 | -0.8% (active)
CC(C)NC(=O)Nc1n[nH]c(Nc2ccc(Cl)cc2)n1 | 34.6%
CC(C)(C)c1ccc(/C=C/C(=O)N2CCCCC2)cc1 | 32.8%
O=C(NC(=S)NNC(=O)[C@H]1C[C@@H]1c1ccccc1)c1cccc(F)c1 | -9% (active)
O=C(NC(=S)N1CCCC(C(F)(F)F)C1)c1ccc(F)cc1 (stereo not drawn) | 46.1%
O=C(NC(=S)Nc1ccccn1)c1cc(-c2ccccc2)nc2ccccc12 | 19.4%
Cc1cc(C)c2nc(NC(=O)CN3C(=O)NC4(CCCC4)C3=O)sc2c1 | 18.8%
O=c1c2cc(Cl)ccc2nc(-c2ccccc2)n1O | 56.6%
Cn1c(NNC(=O)C(c2ccccc2)c2ccccc2)cc(=O)n(C)c1=O | 12.8%
Cc1ccc(-n2ncc3c2CCCC3NC(=O)c2csnn2)cc1C (stereo not drawn) | -1.1% (active)
O=C(CSc1nnc(NC(=O)c2ccc(S(=O)(=O)N3CCOCC3)cc2)s1)Nc1ccccc1C(F)(F)F | 15.7%
Cn1c(=O)c2sccc2n(Cc2cccc(Br)c2)c1=O | 10.6%
COc1ccc(CC(=O)Nc2ccc(-c3noc(-c4ccccc4OC)n3)cc2)cc1 | 7%
CN(Cc1ccsc1)C(=O)CCc1nnc(Cc2c[nH]c3ccccc23)o1 | 10.6%
COc1ccc(-n2c(O)c(/C=C3\C=Nc4ccccc43)c(=O)[nH]c2=O)cc1 | -8.7% (active)
NC(=O)c1cccc(N=Cc2cc(Cl)cc(Cl)c2O)c1 | 43.3%
Cn1c(O)c(N=Nc2nc(-c3ccccc3)cs2)c2ccccc21 | 90.8%
O=C(NC(=S)Nc1ccccc1)c1csnn1 | 105%
Cc1ccc(C(=O)NNc2cc(N3CCCC3)nc(N3CCCC3)n2)cc1 | 39.7%
COc1ccc(S(=O)(=O)Nc2cccc(-n3cnnn3)c2)cc1 | 11.8%
CN1C(=O)/C(=N/OC(=O)c2ccccc2)c2ccccc21 | 8%
N#Cc1c(-c2ccc(Cl)cc2)cc(-c2cccs2)nc1SCC(=O)O | -10.2% (active)

Structure (SMILES) | activity change vs negative control
O=C(NC(=S)N1CCCc2ccccc21)c1ccc(Br)cc1 | 49.6%
CN1CCN(S(=O)(=O)c2cccc(S(=O)(=O)c3ccc(Cl)cc3)c2)CC1 | 13.6%
COc1ccc(/C=C/C(=O)Nc2ccccc2C(=O)O)cc1 | 27.2%
O=C(NC(=S)Nc1ncc(Br)cc1Br)c1ccccc1 | 28.8%
CCOc1ccc(NC(=S)NC(=O)c2ccco2)cc1 | 37.5%
O=C(NC(=S)NNC(=O)c1cccs1)c1ccc(Br)o1 | 18.8%
Cc1ccc(C(=O)Nc2nc(=O)n(C)s2)cc1 | 15.9%
OC(CNCC(c1ccc(Cl)cc1Cl)c1c[nH]c2ccccc12)c1ccccc1 (stereo not drawn) | -12% (active)
Cc1ccc(C2c3c(-c4ccccc4O)n[nH]c3C(=O)N2Cc2ccncc2)cc1 (stereo not drawn) | 10.7%
O=C(Nc1ccsc1C(=O)O)c1ccccc1Cl | 14.8%
CCOC(=O)N1CCN(c2c(-c3ccc(C)c(C)c3)c(=O)c2=O)CC1 | 20.5%
O=C(NC(=S)NCCC1=CCCCC1)c1ccco1 | 66.4%
CC1Cc2ccccc2N1C(=S)NC(=O)C1(C)CC1(Cl)Cl (stereo not drawn) | 59.5%
CC(C)CCNC(=O)CCc1nnc(Cc2c[nH]c3ccccc23)o1 | -0.6% (active)
Cc1ccc(C(=O)N/N=C(/CC(=O)c2cccs2)C(F)(F)F)cc1 | 28.2%
COc1cccc(C=Nc2cc(C)cc(C)c2)c1O | 39.5%
Cc1ccc2cc(CN(CCCN(C)C)C(=S)NCc3ccccc3)c(=O)[nH]c2c1C | -0.3% (active)
COc1cccc(OC)c1OCCOCCN1CCN(C)CC1 | 6.8%
Cc1ccc(-c2csc(=S)[nH]2)cc1 | 106%
CCn1c(=S)[nH]c2c(c1=O)C(C)(C)Cc1ccccc1-2 | 49.8%
COc1ccc(N(CC(=O)NCc2cccnc2)S(=O)(=O)c2ccccc2[N+](=O)[O-])c(OC)c1 | 4.1%
Oc1c(Cl)cc(Cl)cc1/C=N/c1ncn[nH]1 | 53.4%
Cc1cc(C)cc(-n2ncc3c2CCCC3NC(=O)c2csnn2)c1 (stereo not drawn) | -0.8% (active)
CN1N=C(C(=O)N2CCc3c([nH]c4ccccc34)C2c2c(F)cccc2Cl)CCC1=O (stereo not drawn) | 0.6%
CN(CC(=O)Nc1ccc(Cl)cc1)C(=O)c1cccc(S(=O)(=O)NCc2ccccc2)c1 | -2.7% (active)
